We go through 4 compounds from ChEMBL document CHEMBL1961873, “Compounds: GSK PKIS; Assays: Nanosyn kinase panel” (2012).

By inhibition is commonly meant the change of the read-out against control, counted positive when it falls.

Experiment [1] concerns the target T1, Serine/threonine-protein kinase Nek9 (Homo sapiens) (UniProt Q8TD19).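 Also: each value is a mean percent inhibition of NEK9.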
T1 sequence (whole entry): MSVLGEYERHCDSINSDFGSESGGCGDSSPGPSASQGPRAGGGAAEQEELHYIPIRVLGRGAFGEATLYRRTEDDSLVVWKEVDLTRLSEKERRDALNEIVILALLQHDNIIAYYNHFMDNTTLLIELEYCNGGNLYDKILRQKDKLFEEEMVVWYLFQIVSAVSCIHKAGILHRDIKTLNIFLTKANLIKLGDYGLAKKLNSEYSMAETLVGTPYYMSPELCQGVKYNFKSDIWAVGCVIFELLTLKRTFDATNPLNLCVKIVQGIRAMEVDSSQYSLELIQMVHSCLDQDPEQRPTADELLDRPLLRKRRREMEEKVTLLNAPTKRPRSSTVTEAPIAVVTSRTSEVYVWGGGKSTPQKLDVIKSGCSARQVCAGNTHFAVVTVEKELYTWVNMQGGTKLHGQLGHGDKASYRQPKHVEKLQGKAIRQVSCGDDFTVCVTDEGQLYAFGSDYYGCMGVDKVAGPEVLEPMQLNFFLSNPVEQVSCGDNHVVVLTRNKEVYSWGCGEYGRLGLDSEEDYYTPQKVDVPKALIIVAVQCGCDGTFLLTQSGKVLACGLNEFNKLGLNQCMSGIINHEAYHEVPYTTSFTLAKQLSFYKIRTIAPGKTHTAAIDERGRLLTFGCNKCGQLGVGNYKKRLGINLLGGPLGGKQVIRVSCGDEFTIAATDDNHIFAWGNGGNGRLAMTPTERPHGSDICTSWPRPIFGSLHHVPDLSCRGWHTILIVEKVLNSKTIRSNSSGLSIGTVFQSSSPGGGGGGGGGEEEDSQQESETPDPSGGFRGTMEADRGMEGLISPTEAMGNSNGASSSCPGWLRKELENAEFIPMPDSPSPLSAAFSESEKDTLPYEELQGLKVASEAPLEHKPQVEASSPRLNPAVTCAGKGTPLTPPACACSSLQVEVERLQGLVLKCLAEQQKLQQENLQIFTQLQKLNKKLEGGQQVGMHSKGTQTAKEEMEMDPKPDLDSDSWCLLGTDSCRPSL
Conditions: at 1 µM.

Experiment [2] deals with Serine/threonine-protein kinase PLK1 (Homo sapiens) (UniProt P53350). Conditions: at 0.1 µM.
The target is the same in experiment [3]. Conditions: at 1 µM.
Experiment [4] addresses T2, Dual specificity protein kinase TTK (Homo sapiens) (UniProt P33981).
T2 sequence (whole entry): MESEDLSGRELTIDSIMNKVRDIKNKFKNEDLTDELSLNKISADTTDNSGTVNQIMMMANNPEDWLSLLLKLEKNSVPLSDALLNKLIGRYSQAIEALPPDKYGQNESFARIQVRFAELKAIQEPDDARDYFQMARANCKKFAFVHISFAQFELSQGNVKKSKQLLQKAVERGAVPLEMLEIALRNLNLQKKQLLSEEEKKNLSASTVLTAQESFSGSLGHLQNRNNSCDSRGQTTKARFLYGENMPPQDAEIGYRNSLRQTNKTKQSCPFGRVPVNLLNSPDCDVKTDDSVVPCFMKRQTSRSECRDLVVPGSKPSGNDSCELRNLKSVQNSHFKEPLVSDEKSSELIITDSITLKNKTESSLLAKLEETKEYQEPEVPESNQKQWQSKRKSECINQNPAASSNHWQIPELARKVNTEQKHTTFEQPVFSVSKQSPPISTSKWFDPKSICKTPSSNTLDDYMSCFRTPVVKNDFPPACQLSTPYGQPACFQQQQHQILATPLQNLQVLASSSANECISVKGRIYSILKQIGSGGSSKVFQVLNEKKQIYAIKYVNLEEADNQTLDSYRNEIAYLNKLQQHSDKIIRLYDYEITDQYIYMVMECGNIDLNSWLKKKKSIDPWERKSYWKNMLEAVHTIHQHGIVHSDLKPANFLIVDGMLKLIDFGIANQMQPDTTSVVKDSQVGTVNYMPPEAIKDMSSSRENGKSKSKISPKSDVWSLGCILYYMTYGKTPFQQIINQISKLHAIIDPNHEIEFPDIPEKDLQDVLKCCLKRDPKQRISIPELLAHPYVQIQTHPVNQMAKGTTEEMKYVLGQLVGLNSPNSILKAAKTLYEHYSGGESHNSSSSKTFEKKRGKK
Conditions: at 0.1 µM.

In experiment [5] the test system is T3, Receptor-type tyrosine-protein kinase FLT3 (Homo sapiens), P36888 [D835Y].
T3 sequence (whole entry): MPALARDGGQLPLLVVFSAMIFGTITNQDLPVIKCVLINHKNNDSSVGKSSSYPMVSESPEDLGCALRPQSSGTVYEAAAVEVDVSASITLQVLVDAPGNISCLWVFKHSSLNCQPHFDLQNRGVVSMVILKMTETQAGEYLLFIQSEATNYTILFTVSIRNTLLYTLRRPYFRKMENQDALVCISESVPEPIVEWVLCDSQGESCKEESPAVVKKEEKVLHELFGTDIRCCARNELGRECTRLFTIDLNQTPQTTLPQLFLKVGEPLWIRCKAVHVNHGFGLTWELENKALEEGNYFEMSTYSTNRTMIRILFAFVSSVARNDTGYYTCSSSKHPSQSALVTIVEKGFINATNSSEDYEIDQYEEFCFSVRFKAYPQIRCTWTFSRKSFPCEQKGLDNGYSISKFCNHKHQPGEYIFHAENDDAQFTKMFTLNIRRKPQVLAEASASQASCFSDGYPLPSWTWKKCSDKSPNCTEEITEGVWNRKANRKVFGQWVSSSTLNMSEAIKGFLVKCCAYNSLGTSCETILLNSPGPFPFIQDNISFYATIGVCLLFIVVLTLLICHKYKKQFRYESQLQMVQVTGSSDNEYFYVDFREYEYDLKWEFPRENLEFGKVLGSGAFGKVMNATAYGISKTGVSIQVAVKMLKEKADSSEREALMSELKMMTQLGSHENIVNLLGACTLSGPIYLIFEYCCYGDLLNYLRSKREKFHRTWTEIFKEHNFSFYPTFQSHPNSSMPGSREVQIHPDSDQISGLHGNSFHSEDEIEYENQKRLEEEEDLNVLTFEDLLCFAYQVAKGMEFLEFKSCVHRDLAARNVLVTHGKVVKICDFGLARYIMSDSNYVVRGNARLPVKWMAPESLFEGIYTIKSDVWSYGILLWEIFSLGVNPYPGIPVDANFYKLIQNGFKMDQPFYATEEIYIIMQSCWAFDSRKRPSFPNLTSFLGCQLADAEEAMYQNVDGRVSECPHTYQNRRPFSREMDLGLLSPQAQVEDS
Conditions: at 1 µM.

The target in experiment [6] is Vascular endothelial growth factor receptor 3 (Homo sapiens) (UniProt P35916). Conditions: at 0.1 µM.
Chain of Vascular endothelial growth factor receptor 3 (Homo sapiens) (P35916 whole entry): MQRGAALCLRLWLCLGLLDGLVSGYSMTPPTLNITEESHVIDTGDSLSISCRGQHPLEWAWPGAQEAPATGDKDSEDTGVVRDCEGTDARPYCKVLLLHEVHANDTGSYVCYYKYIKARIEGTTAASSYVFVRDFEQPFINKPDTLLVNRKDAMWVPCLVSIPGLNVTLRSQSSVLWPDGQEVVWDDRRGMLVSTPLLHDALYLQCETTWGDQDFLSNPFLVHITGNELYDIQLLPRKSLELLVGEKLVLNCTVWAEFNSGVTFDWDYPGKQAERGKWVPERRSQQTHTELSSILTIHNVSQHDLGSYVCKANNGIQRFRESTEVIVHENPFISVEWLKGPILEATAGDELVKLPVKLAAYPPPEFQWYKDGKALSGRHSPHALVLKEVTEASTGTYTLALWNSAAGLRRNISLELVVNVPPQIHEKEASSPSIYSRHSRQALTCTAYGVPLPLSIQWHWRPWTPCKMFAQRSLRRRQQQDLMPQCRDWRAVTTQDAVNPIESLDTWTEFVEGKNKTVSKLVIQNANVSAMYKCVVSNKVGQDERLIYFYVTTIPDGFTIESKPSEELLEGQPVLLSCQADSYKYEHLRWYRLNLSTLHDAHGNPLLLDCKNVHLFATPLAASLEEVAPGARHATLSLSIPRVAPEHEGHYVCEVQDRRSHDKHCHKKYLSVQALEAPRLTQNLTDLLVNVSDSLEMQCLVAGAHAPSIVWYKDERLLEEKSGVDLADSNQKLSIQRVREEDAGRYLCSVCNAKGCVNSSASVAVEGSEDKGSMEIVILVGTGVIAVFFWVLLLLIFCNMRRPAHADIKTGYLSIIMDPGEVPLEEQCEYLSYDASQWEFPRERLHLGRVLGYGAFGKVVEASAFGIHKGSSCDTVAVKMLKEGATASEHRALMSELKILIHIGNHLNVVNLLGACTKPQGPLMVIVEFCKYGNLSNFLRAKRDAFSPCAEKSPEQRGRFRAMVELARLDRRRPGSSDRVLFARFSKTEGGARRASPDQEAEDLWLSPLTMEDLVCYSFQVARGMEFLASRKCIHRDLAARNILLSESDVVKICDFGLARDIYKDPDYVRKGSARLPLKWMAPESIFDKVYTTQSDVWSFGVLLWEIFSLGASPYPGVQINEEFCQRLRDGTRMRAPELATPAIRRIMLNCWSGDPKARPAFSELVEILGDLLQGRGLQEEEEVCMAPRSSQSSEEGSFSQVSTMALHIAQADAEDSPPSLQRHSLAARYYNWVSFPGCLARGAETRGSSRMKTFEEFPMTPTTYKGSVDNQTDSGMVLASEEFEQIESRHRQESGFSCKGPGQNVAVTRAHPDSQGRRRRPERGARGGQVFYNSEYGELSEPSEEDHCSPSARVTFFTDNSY
The target is the same in experiment [7]. Conditions: at 1 µM.
Experiment [8] concerns the target Macrophage colony-stimulating factor 1 receptor (Homo sapiens) (UniProt P07333). The note with it: at 0.1 µM.
The target is the same in experiment [9]. The note with it: at 1 µM.
For experiment [10], the target named is Tyrosine-protein kinase Fyn (Homo sapiens) (UniProt P06241). Conditions: at 0.1 µM.
Chain of Tyrosine-protein kinase Fyn (Homo sapiens) (P06241 2-537 limits assumed): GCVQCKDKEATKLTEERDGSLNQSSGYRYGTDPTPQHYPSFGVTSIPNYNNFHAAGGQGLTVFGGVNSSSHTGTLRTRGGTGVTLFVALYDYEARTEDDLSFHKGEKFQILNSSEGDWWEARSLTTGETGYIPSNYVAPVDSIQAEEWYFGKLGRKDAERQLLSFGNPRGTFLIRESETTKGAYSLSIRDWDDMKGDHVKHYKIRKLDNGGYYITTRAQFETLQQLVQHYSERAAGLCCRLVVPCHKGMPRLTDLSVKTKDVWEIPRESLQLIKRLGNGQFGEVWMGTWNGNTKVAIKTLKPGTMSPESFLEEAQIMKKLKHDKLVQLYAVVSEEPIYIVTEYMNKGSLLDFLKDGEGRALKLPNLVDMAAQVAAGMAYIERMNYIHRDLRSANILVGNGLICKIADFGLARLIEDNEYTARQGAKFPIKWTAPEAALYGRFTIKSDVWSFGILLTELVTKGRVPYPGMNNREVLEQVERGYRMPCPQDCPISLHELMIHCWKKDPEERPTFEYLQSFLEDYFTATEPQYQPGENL
Experiment [11] has the same target. Conditions: at 1 µM.
In experiment [12] the target is Tyrosine-protein kinase HCK (Homo sapiens) (UniProt P08631). The note with it: at 0.1 µM.
Chain of Tyrosine-protein kinase HCK (Homo sapiens) (P08631 2-526 limits assumed): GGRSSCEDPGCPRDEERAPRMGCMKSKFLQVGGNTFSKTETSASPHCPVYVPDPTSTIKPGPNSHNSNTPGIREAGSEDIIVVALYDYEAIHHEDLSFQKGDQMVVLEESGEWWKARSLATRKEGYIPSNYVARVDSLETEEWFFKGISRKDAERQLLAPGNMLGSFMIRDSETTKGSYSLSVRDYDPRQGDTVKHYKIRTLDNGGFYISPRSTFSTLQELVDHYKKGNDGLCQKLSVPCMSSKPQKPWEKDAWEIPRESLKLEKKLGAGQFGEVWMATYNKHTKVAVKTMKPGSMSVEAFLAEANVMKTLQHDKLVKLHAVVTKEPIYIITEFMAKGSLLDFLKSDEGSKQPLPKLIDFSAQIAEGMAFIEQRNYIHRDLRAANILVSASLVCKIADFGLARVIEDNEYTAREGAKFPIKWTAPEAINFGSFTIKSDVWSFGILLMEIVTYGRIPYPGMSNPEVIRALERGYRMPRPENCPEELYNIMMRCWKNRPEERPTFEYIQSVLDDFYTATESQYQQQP
Experiment [13] shares this target. The note with it: at 1 µM.
Experiment [14] addresses Insulin-like growth factor 1 receptor (Homo sapiens) (UniProt P08069). Conditions: at 0.1 µM.
Experiment [15] shares this target. Conditions: at 1 µM.
For experiment [16], the target named is Insulin receptor (Homo sapiens) (UniProt P06213). Conditions: at 0.1 µM.
Experiment [17] has the same target. The note with it: at 1 µM.
Experiment [18] has as its target Insulin receptor-related protein (Homo sapiens) (UniProt P14616). Conditions: at 0.1 µM.
For experiment [19] the target is unchanged. The note with it: at 1 µM.
The target of experiment [20] is T4, Tyrosine-protein kinase ITK/TSK (Homo sapiens) (UniProt Q08881).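 Also: mean percent inhibition of ITK from the GSK PKIS screen.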
T4 sequence (whole entry): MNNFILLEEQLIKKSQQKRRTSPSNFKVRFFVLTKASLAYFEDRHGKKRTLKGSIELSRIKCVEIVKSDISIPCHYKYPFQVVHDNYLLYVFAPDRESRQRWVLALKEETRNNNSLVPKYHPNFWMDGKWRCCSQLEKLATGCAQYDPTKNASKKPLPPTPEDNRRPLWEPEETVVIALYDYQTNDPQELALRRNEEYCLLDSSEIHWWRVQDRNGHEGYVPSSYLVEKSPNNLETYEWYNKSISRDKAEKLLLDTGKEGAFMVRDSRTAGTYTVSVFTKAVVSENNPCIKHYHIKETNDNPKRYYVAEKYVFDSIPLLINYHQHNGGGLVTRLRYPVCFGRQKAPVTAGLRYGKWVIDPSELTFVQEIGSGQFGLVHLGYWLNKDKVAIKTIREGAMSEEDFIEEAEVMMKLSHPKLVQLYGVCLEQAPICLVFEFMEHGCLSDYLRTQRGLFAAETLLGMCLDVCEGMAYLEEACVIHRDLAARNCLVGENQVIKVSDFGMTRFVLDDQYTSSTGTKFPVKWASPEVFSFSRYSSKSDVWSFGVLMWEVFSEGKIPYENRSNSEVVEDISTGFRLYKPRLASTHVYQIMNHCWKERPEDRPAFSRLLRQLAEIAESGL
The note with it: at 0.1 µM.

Chain of Insulin-like growth factor 1 receptor (Homo sapiens) (P08069 31-736 limits assumed): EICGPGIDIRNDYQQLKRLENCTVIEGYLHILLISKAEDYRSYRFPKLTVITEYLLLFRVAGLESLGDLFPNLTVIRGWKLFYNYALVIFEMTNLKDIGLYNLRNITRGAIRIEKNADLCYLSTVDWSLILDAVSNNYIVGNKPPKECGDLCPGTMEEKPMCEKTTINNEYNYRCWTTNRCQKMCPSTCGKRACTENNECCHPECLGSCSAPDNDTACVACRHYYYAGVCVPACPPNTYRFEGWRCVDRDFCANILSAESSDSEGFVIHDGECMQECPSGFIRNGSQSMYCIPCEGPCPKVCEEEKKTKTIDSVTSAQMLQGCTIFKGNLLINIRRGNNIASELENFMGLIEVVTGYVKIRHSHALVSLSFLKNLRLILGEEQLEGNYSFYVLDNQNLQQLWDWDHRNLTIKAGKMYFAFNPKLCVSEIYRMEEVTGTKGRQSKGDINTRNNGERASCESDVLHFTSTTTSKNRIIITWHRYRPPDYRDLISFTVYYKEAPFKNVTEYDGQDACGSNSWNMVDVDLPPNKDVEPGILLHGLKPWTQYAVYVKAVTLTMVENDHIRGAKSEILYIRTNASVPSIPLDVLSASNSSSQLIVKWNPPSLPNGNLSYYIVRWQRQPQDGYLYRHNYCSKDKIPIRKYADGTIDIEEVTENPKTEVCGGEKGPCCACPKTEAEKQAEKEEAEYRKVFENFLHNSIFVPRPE
Chain of Insulin-like growth factor 1 receptor (Homo sapiens) (P08069 741-1367 limits assumed): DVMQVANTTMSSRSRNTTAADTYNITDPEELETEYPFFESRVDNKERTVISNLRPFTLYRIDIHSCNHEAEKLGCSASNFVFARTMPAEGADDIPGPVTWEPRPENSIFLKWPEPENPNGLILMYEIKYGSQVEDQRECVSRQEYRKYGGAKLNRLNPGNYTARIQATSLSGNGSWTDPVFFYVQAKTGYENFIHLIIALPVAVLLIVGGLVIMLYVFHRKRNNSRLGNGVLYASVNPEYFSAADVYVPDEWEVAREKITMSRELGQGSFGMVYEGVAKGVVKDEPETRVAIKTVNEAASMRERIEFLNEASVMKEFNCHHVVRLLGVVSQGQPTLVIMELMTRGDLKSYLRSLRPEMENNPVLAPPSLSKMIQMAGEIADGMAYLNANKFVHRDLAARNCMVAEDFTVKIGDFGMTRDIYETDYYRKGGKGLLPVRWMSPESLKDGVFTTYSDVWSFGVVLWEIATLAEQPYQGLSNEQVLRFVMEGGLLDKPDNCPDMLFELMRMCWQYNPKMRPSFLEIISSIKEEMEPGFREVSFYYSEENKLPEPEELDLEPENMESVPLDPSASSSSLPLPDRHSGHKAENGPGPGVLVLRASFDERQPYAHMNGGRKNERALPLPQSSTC
Chain of Insulin receptor-related protein (Homo sapiens) (P14616 27-742 limits assumed): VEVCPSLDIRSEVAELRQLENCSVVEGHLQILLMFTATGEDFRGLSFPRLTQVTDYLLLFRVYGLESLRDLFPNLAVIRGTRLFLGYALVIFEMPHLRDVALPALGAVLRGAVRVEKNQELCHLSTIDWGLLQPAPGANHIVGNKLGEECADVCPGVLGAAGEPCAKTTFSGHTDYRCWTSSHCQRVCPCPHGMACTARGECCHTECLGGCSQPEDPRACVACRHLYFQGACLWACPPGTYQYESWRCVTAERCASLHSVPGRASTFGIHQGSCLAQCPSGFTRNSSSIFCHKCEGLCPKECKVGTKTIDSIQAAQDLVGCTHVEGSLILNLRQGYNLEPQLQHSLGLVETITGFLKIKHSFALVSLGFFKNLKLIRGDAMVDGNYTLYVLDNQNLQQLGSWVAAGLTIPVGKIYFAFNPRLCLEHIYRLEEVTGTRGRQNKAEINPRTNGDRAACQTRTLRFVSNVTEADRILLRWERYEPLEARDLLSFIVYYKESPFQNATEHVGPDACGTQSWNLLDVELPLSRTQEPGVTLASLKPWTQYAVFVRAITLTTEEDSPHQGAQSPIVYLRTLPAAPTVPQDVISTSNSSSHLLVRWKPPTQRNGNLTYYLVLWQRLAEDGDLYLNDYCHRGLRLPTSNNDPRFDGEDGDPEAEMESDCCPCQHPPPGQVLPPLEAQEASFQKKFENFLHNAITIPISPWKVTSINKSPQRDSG
Chain of Insulin receptor-related protein (Homo sapiens) (P14616 747-1297 limits assumed): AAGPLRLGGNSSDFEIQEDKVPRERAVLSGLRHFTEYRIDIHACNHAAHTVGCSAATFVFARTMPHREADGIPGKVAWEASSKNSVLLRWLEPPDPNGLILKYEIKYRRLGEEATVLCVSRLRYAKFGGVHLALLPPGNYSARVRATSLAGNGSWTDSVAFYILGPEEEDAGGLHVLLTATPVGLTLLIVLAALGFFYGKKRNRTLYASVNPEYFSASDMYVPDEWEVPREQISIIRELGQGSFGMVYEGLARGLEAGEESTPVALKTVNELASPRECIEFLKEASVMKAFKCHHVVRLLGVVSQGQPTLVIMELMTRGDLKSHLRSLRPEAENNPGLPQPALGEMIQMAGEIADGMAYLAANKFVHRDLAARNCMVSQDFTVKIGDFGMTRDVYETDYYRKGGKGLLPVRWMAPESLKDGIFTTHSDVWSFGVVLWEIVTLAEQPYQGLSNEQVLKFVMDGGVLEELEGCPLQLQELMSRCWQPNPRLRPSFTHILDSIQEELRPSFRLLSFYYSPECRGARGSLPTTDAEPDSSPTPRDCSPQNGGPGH

With `COc1cc2ncn(-c3cc(OCc4ccccc4C(F)(F)F)c(C(C)=O)s3)c2cc1OC`, the inhibition in [1] worked out at 5.55%; in experiment [2], 20.5%; in [3] it was 67.7%; in [4] it was 6.18%; in experiment [5], 2.27%; in experiment [6] it was 3.53%. The inhibition in experiment [7] worked out at 5.96%; in experiment [8], 0.38%; in experiment [9], 10.8%; in experiment [10] it was 1.85%; in [11] it was 8.03%; in [12], 5.79%. For the same compound, the inhibition in experiment [13] is 9.81%; in experiment [14], -2.34%; in [15], 1.09%; in [16], -1.39%; in experiment [17], -0.63%; in experiment [18], 5%. Further, the inhibition in [19] was determined as 3.18%; in [20], 0.57%.

In the case of `CN(c1ccc(NC(=O)Nc2c(Cl)cccc2Cl)cc1)c1ccnc(Nc2cccc(CS(C)(=O)=O)c2)n1`, the inhibition is -6.03% in [1]; 0.57% in experiment [2]; 0.37% in experiment [3]; 3.9% in [4]; 28.8% in experiment [5]; 23% in experiment [6]. The inhibition in experiment [7] was determined as 41.7%; in experiment [8], 92.1%; in [9], 96.2%; in experiment [10] it was 2.74%; in experiment [11], 12.4%; in experiment [12], 22.5%. Moreover, the inhibition in experiment [13] was 48.9%; in experiment [14], 5.47%; in experiment [15] it was 4.63%; in [16], 1.49%; in experiment [17], 3.45%; in experiment [18] it was 2.73%. The inhibition in [19] came to 4.71%; in experiment [20] it was 54.1%.

Regarding `O=C(Nc1n[nH]c2nc(-c3ccc(O)cc3)c(Br)cc12)C1CC1`, the inhibition was 13.2% in [1]; 6.21% in experiment [2]; 5.59% in [3]; 10.2% in [4]; 27.1% in experiment [5]; 18.3% in [6]. Moreover, the inhibition in experiment [7] turned out to be 60.9%; in experiment [8], 3.87%; in [9], 6.92%; in [10] it was 5.98%; in [11] it was 14.5%; in experiment [12], 12.2%. Moreover, the inhibition stood at 28.4% in experiment [13]; 5.22% in [14]; 5.83% in [15]; 7.55% in experiment [16]; 6.22% in experiment [17]; 1.99% in experiment [18]. Moreover, the inhibition was found to be 1.59% in experiment [19] and 2.89% in experiment [20].

With `O=C1NC(=O)C(c2cccc(Cl)c2)=C1Nc1ccc(Cl)c(C(=O)O)c1`, the inhibition is 2.04% in experiment [1]; 4.93% in experiment [2]; 2.75% in [3]; 5.47% in [4]; -3.79% in [5]; 3.32% in experiment [6]. Besides, the inhibition in experiment [7] was 12.2%; in experiment [8], -0.3%; in [9] it was 10.7%; in [10], 0.43%; in experiment [11], 6.23%; in experiment [12], 3.57%. For the same compound, the inhibition stood at 3.65% in experiment [13]; 2.14% in experiment [14]; 3.35% in [15]; 4.57% in [16]; 7.53% in experiment [17]; 1.75% in experiment [18]. Further, the values for the inhibition in experiment [19] and in experiment [20] were 1.42% and 1.1%, respectively.
